From PubChem BioAssay (NCATS)
Results filed as inconclusive are left out. Activity calls are given as the source filed them. Unless noted, the call rests on the fitted dose curve; in most records, active means well fitted curve in the direction sought with a large enough effect; inconclusive means small, poorly fitted or top-dose-only effect, or another doubt; inactive means no such curve, though single readings can be large; an effect the other way counts as inactive or inconclusive. Residues, ends and D or L forms follow the SMILES beside them. *: point of attachment. Cbz = O=C(OCc1ccccc1)*

What was measured:
[1] = Nrf2 qHTS screen for inhibitors: Validation (AID 493153; active means well fitted inhibition curve with a large enough effect in the main read-out, with a control signal flat, not every such curve was filed as active; further: potency means the concentration at half of the fitted maximal effect); conditions: Potency: luciferase luminescence; viability change: measured here: cytotoxicity max response
Procedure, shortened: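 A549 cells carrying an ARE-driven firefly luciferase reporter, in 5% FBS OPTI-MEM, were treated with compounds in concentration-response for 18-24 h at 37°C. Viability was read by CellTiter-Fluor fluorescence, then Nrf2 activity by luciferase luminescence.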

[2] = qHTS for Inhibitors of Cell Surface uPA Generation: Validation Assay (AID 493164);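 further: RAW 264.7 macrophage cells exposed to compound for 18 h; 0% is about no effect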
Procedure, shortened: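 RAW 264.7, 4000 cells/well, o/n plating; cpd 7-pt 1:5 dilution 2.45 nM–38.3 uM final; 18 h, 37 C/5% CO2; ATP-Lite, 5 s luminescence exposure.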

[3] = target: Galactokinase (Homo sapiens) (UniProt P51570); assay: qHTS Validation Assay for Inhibitors of Human Galactokinase (GALK) (AID 493189); further: 0% is about no effect
Procedure, shortened: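 GALK (5 nM) with 35 uM ATP and 100 uM galactose in HEPES pH8.0, MgCl2, NaCl, DTT, BSA; 1 h at room temperature. Residual ATP read by Kinase-Glo Plus luminescence after 10 min.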

[4] = Validation screen for small molecules that induce DNA re-replication in SW480 colon adenocarcinoma cells (AID 504364); further: 0% is about no effect
Procedure, shortened: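 SW480 cells seeded at 250 per well were exposed to compound or DMSO for 48 hr at 37 C, 5% CO2, then stained with Hoechst for 40 min. DNA content per nucleus was imaged (405 nm ex, 500-530 nm em).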

[5] = target: Peptidyl-prolyl cis-trans isomerase NIMA-interacting 1 (Homo sapiens) (UniProt Q13526); assay: qHTS Validation Assay to Find Inhibitors of Pin1 (AID 504536; active means well fitted inhibition curve with a large enough effect in the polarisation, with a control signal flat, not every such curve was filed as active; the % refers to the polarisation;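 further: 0% = full Pin1 enzyme wells and -100% = no-enzyme wells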)
Procedure, shortened: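 Fluorescence polarization competition: compounds (titration) displace HiFluor-488-labeled Pin1-1b peptide from Pin1 (0.3 uM final) in pH 7.5 HEPES buffer with DTT, 10 min at room temperature; %Activity normalized to no-enzyme wells, curves fitted.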

[6] = target: phosphoglycerate mutase (Leishmania major) (UniProt Q4Q090); assay: qHTS Validation Assay to Find Inhibitors of Phosphoglycerate Mutase (AID 504548); conditions: Potency: inhibition qHTS;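 further: end-point luminescence from Kinase-GloPlus after the PGAM reaction; series mostly up to about 58 µM; on the % scale 0 is the no-effect control and ±100 the full control effect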
Procedure, shortened: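 L. major PGAM (1.25nM final) was added to substrate buffer and pinned compound, incubated 45 minutes at room temperature, then Kinase-GloPlus added; luminescence read after 10 minutes. Buffer: 100 mM TEA pH 7.6, 5 mM MgCl2, 0.01% Tween-20.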

[7] = target: Ubiquitin carboxyl-terminal hydrolase 1 (Homo sapiens) (UniProt O94782); assay: Inhibitors of USP1/UAF1: Pilot qHTS (AID 504865); further: nearly all actives have a fitted effect of over 35% in size; further: potency means the concentration at half of the fitted maximal effect
Procedure, shortened: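 USP1/UAF1 complex (1nM) preincubated with compound 15 min at room temperature, then Ub-Rho substrate (150nM final) added. Fluorescence read kinetically at 480/540 nm, 6 reads every 60 seconds. Buffer: 50mM HEPES pH 7.8, 0.5mM EDTA, 0.1 mg/ml BSA, 1mM TCEP, 0.01% Tween-20.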

[8] = qHTS for Inhibitors of ATXN expression: Validation of Cytotoxic Assay (AID 588349); further: potency means the concentration at half of the fitted maximal effect
Procedure, shortened: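 HEK293 cells were dosed with titrated compounds for 72 hr at 37 degrees C. Viability was read by CellTiter Glo luminescence, with intracellular ATP as the marker of cell survival.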

[9] = qHTS for Inhibitors of ATXN expression: Validation (AID 588378); further: series mostly up to about 57 µM; on the % scale 0 is the no-effect control and ±100 the full control effect; nearly all actives have a fitted effect of over 75% in size
Procedure, shortened: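 Luminescence from an ATXN2-FFLuc reporter in HEK293 cells served as read-out after 24 h compound treatment at 37 degrees C; CellTiter-Fluor fluorescence was recorded first to assess viability.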

[10] = target: DNA dC->dU-editing enzyme APOBEC-3G (Homo sapiens) (UniProt Q9HC16); assay: qHTS for inhibitors of Vif-A3G interactions: Validation (AID 588379); further: 0% is about no effect
Procedure, shortened: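 HeLa cells stably expressing Vif and A3G-eYFP, 700 cells/well, incubated overnight at 37 deg C, then exposed to compound overnight at 37 deg C. Inhibition of Vif-mediated degradation read as increased yellow fluorescence (Ex 488/Em 500-530) by laser-scanning cytometry.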

[11] = target: Phosphoglycerate kinase, glycosomal (Trypanosoma brucei brucei) (UniProt P07378); assay: qHTS Validation Assay to Find Inhibitors of Phosphoglycerate Kinase (AID 504547);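 further: control wells lack PGK and mark full inhibition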
Procedure, shortened: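 Substrate/PGK mix plus compound; reaction started with GAPDH (100nM final) to form 1,3-BPG; 60 min RT; Kinase-Glo Plus 10 min; luminescence. TEA 100mM pH 7.6, MgCl2 5mM, Tween-20 0.01%.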

[12] = target: Bile acid receptor (Homo sapiens) (UniProt Q96RI1); assay: qHTS assay for small molecule antagonists of farnesoid X receptor signaling (AID 588526; calls by dose curve; further: on the % scale 0 is the no-effect control and ±100 the full control effect)
Procedure, shortened: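 Concentration-response titrations were fitted to the Hill equation for half-maximal inhibition and maximal response, with data normalised to 50 uM chenodeoxycholic acid and DMSO control wells. Cells: FXR-UAS-bla HEK293T, dialyzed FBS.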

[13] = target: Glucocorticoid receptor (Homo sapiens) (UniProt P04150); assay: qHTS assay for small molecule agonists of glucocorticoid receptor signaling (AID 588532; active means well fitted curve in the direction sought with a large enough effect in the signal ratio, with a control signal flat; the % refers to the signal ratio;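 further: 100% = dexamethasone at 0.1 µM and 0% = DMSO only wells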); conditions: HeLa MMTV-bla, beta-lactamase ratio, agonist, 18 h; stronger effect = higher value; percent of dexamethasone control, DMSO zero
Procedure, shortened: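 Stimulation of a glucocorticoid response element-driven beta-lactamase gene was measured in HeLa cells. Responses were scaled between DMSO basal and 0.1 uM dexamethasone, then fitted for half-maximal stimulation.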

[14] = target: Glucocorticoid receptor (Homo sapiens) (UniProt P04150); assay: qHTS assay for small molecule antagonists of glucocorticoid receptor signaling (AID 588533; active means well fitted inhibition curve with a large enough effect in the signal ratio, with a control signal flat, not every such curve was filed as active; the % refers to the signal ratio;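 further: cells stimulated with 2 nM dexamethasone as agonist; on the % scale 0 is the no-effect control and ±100 the full control effect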)
Procedure, shortened: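 Antagonist-mode qHTS: compound titrations added to GRE-bla HeLa cells, then dexamethasone 2 nM final; 18 h, 37 C. CCF4 FRET fluorescence normalized to dexamethasone and DMSO; IC50 from Hill fit.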

[15] = qHTS assay for small molecule antagonists of peroxisome proliferator-activated receptor delta signaling (AID 588535; active means well fitted inhibition curve with a large enough effect in the signal ratio, with a control signal flat, not every such curve was filed as active; the % refers to the signal ratio;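 on max response: cells co-treated with a PPAR-delta agonist as stimulator during compound exposure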); conditions: HEK293T PPARd-UAS-bla, beta-lactamase FRET ratio, 18 h; 460 nm channel
Procedure, shortened: (§1)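 GeneBLAzer PPAR-delta-UAS-bla HEK293T cells in medium with 2% charcoal/dextran FBS were preincubated 5 hrs at 37 C, then given compounds, incubated 18 hrs at 37 C, and read by CCF4 beta-lactamase fluorescence; IC50 from Hill fits.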

[16] = target: Peroxisome proliferator-activated receptor delta (Homo sapiens) (UniProt Q03181); assay: as above
Procedure, shortened: as §1

DNA dC->dU-editing enzyme APOBEC-3G (Homo sapiens), sequence (Q9HC16 whole entry, looked up): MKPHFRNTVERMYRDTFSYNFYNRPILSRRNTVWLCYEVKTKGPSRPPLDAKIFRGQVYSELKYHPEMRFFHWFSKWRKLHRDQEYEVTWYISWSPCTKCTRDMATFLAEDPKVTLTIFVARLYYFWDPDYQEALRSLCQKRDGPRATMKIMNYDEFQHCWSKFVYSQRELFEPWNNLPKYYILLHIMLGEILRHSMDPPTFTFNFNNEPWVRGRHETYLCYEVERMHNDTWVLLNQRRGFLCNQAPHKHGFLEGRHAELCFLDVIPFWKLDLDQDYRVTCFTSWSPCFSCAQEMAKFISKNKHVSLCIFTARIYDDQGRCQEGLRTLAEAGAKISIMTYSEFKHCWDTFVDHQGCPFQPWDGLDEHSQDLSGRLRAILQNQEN
Peptidyl-prolyl cis-trans isomerase NIMA-interacting 1 (Homo sapiens), sequence (Q13526 whole entry, looked up): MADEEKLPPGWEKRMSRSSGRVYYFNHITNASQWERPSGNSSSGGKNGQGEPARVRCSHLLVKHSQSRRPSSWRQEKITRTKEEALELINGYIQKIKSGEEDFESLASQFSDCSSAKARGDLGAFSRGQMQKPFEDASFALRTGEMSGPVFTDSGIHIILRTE
Ubiquitin carboxyl-terminal hydrolase 1 (Homo sapiens), sequence (O94782 whole entry, looked up): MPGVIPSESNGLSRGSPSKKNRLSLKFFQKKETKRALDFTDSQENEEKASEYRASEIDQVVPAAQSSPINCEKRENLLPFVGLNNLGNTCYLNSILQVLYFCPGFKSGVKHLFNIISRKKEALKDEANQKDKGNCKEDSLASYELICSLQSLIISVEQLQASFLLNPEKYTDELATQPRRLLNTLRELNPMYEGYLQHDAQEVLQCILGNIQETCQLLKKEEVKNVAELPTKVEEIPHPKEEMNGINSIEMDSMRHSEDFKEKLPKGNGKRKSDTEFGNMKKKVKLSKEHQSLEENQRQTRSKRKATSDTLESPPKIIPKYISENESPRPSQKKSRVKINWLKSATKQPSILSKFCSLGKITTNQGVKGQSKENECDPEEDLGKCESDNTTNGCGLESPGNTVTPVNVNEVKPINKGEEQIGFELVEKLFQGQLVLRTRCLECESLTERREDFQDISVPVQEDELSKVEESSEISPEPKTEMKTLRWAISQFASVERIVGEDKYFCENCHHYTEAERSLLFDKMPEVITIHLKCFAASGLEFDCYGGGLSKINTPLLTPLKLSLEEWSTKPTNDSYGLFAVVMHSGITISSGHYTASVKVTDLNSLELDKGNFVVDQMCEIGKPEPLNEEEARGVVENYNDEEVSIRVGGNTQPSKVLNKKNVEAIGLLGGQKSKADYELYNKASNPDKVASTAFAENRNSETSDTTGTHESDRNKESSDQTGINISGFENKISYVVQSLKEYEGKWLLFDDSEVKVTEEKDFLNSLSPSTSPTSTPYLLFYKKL
Phosphoglycerate kinase, glycosomal (Trypanosoma brucei brucei), sequence (P07378 whole entry, looked up): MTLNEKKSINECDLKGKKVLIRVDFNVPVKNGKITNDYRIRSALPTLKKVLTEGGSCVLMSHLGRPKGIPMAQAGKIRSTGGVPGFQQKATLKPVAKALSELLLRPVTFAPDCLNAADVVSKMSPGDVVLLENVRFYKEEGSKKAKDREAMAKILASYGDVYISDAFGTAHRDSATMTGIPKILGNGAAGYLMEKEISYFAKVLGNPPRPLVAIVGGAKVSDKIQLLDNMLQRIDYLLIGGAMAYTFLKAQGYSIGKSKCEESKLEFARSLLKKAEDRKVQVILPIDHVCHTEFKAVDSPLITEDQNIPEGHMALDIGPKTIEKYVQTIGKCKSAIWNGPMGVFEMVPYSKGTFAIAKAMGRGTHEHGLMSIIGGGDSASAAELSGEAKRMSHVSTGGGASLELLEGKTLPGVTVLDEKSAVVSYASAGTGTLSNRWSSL
Galactokinase (Homo sapiens), sequence (P51570 whole entry, looked up): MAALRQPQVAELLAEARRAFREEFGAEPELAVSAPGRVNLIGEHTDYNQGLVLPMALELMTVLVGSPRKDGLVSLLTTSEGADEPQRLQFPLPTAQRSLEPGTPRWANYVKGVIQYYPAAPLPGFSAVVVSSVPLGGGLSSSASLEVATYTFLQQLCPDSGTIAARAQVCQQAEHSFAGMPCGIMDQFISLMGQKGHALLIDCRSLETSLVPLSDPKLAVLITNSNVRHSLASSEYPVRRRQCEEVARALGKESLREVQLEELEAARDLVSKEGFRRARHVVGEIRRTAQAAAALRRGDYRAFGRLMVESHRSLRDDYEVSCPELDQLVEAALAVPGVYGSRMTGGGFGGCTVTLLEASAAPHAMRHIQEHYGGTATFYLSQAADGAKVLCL
Glucocorticoid receptor (Homo sapiens), sequence (P04150 whole entry, looked up): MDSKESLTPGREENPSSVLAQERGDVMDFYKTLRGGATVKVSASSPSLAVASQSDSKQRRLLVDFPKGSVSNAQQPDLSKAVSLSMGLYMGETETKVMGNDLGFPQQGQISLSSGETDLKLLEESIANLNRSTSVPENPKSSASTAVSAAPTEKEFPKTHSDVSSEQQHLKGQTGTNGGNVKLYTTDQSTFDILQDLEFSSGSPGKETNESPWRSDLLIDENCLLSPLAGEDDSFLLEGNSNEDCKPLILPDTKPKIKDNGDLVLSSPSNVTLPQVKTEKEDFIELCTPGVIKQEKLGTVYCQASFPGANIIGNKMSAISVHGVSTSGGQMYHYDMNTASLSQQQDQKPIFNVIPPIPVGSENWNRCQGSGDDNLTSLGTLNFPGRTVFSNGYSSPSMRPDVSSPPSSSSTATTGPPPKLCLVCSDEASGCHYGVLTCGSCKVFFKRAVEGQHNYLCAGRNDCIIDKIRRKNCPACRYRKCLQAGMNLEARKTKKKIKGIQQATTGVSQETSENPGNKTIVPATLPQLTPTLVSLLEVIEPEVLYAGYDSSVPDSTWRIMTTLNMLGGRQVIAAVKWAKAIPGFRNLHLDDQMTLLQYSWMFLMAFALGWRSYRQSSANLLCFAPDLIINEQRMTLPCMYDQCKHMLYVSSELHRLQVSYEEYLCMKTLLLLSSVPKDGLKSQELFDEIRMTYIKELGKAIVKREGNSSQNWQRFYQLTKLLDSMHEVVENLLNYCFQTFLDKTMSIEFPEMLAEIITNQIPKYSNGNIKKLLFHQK
phosphoglycerate mutase (Leishmania major), sequence (Q4Q090 1-553): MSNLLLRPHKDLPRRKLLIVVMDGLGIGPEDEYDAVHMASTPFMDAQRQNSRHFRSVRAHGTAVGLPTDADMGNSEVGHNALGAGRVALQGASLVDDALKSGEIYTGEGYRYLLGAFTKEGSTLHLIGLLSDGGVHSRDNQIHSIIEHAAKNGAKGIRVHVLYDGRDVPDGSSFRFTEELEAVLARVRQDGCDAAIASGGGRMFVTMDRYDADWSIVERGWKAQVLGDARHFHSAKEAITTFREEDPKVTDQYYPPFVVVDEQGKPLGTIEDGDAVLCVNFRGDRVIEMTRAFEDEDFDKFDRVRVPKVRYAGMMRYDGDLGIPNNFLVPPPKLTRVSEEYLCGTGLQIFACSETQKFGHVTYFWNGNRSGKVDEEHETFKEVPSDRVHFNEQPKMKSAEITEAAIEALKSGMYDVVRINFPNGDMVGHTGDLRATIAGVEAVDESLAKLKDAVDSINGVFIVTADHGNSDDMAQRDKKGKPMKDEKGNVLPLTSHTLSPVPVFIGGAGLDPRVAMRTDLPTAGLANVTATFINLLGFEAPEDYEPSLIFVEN
Peroxisome proliferator-activated receptor delta (Homo sapiens), sequence (Q03181 whole entry, looked up): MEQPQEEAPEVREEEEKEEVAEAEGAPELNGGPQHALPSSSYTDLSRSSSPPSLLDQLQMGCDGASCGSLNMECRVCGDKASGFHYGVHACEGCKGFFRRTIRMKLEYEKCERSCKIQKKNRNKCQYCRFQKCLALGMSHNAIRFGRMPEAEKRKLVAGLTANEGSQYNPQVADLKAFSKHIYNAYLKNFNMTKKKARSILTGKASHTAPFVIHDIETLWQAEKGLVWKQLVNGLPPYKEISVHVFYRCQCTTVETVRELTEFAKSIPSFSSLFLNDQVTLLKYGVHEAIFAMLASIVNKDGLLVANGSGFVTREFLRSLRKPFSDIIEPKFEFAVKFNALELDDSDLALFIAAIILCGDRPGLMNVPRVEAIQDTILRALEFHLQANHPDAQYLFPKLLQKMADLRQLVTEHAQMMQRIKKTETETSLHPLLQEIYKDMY
Bile acid receptor (Homo sapiens), sequence (Q96RI1 whole entry, looked up): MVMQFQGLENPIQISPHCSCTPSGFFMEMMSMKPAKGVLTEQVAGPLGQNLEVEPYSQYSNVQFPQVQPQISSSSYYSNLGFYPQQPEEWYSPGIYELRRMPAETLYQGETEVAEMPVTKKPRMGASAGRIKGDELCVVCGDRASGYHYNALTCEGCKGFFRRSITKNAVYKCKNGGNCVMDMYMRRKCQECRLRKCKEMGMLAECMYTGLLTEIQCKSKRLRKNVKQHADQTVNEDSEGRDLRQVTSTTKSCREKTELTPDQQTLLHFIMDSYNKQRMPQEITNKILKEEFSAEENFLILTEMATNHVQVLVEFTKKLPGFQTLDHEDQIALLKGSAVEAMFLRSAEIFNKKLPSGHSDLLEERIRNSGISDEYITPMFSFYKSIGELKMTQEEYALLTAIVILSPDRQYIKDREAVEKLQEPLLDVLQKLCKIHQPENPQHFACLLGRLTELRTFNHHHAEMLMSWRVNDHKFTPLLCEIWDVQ

O=C(O)C1=CCNCC1
inactive: Potency [1] | outcome [2] | Potency [3] | Potency [4] | Potency [5] | Potency [6] | Potency [7] | Potency [8] | Potency [9] | Potency [10]
7.14%: viability change [1]

CCSC(=N)N
inactive: Potency [1] | outcome [2] | Potency [3] | Potency [4] | Potency [5] | Potency [11] | Potency [6] | Potency [8] | Potency [9] | Potency [10]
0.659%: viability change [1]

COC(=O)C1=C(C)NC(C)=C([N+](=O)[O-])C1c1ccccc1C(F)(F)F (stereo unspecified)
-10.2%: viability change [1]
inactive: Potency [1] | outcome [2] | Potency [3] | Potency [4] | Potency [5] | Potency [11] | Potency [6] | Potency [8] | Potency [9]

O=C(O)[C@H]1NCCC[C@H]1C(=O)O
inactive: Potency [1] | outcome [2] | Potency [3] | Potency [4] | Potency [5] | Potency [6] | Potency [7] | Potency [8] | Potency [9]
11%: viability change [1]

CN1CCN(c2nc3cc(C(F)(F)F)ccc3n3cccc23)CC1
inactive: Potency [1] | outcome [2] | Potency [3] | Potency [4] | Potency [5] | Potency [11] | Potency [6] | Potency [7] | Potency [10]
3.07%: viability change [1]

O=C(O)Cc1c[nH]c2ccc(O)cc12
0.136%: viability change [1]
inactive: Potency [1] | outcome [2] | Potency [3] | Potency [4] | Potency [5] | Potency [11] | Potency [6] | Potency [7] | Potency [9]

O=[N+]([O-])c1cccc2cn[nH]c12
inactive: Potency [1] | outcome [2] | Potency [3] | Potency [4] | Potency [5] | Potency [6] | Potency [7] | Potency [8] | Potency [9] | Potency [10]
-18.2%: viability change [1]

CCCC[C@@]1(C2CCCC2)Cc2cc(OCC(=O)O)c(Cl)c(Cl)c2C1=O
-6.32%: viability change [1]
inactive: Potency [1] | outcome [2] | Potency [3] | Potency [4] | Potency [5] | Potency [11] | Potency [6] | Potency [8]

NCCS(=O)O
inactive: Potency [1] | outcome [2] | Potency [3] | Potency [4] | Potency [5] | Potency [11] | Potency [6] | Potency [8] | Potency [9] | Potency [10]
6.69%: viability change [1]

c1ccc(CN2CCC3(CCCc4ccccc43)CC2)cc1
-10.2%: viability change [1]
inactive: Potency [1] | outcome [2] | Potency [3] | Potency [4] | Potency [5] | Potency [6] | Potency [7]

O=C(N[C@@H](Cc1ccccc1)C(=O)CCl)OCc1ccccc1
active: Potency [1] 14.6 µM | Potency [7] 28.2 µM | Potency [8] 3.55 µM
-11.4%: viability change [1]
inactive: outcome [2] | Potency [3] | Potency [4] | Potency [5] | Potency [6]

C=C(C)C1CC=C(C(=O)O)CC1 (stereo unspecified)
inactive: Potency [1] | outcome [2] | Potency [3] | Potency [4] | Potency [5] | Potency [11] | Potency [6] | Potency [8] | Potency [9]
1.77%: viability change [1]

CC(=O)C(C)=O
inactive: Potency [1] | outcome [2] | Potency [3] | Potency [4] | Potency [5] | Potency [6] | Potency [7] | Potency [8] | Potency [9] | outcome [12] | activation [13] 6.3% | Potency [14] | outcome [16]
5.57%: max response [15]
-3.11%: viability change [1]

N#Cc1cc2nc(O)c(O)nc2cc1[N+](=O)[O-]
-8.54%: viability change [1]
inactive: Potency [1] | outcome [2] | Potency [3] | Potency [4] | Potency [5] | Potency [11] | Potency [6] | Potency [7] | Potency [8] | Potency [10]

COc1cc(CNC(=O)CCCCCCC(C)C)ccc1O
-9.77%: viability change [1]
inactive: Potency [1] | outcome [2] | Potency [3] | Potency [4] | Potency [5] | Potency [11] | Potency [6] | Potency [8] | Potency [9] | Potency [10]

CC(C)[C@H](NC(=O)OCc1ccccc1)C(=O)N[C@H](C=O)Cc1ccccc1 (Cbz-Val-Phe-aldehyde)
13.7%: viability change [1]
inactive: Potency [1] | outcome [2] | Potency [3] | Potency [4] | Potency [5] | Potency [11] | Potency [6] | Potency [7] | Potency [9]

CNc1ncnc2c1ncn2[C@H]1C[C@H](OP(=O)(O)O)[C@@H](COP(=O)(O)O)O1
-10.4%: viability change [1]
inactive: Potency [1] | outcome [2] | Potency [3] | Potency [4] | Potency [5] | Potency [11] | Potency [6] | Potency [8]

CSC(N)=NCCC[C@H](N)C(=O)O
inactive: Potency [1] | outcome [2] | Potency [3] | Potency [4] | Potency [5] | Potency [11] | Potency [8] | Potency [9]
-16.2%: viability change [1]

CC(C)(CO)Cc1cc(C(C)(C)C)c(O)c(C(C)(C)C)c1
10.3%: viability change [1]
inactive: Potency [1] | outcome [2] | Potency [3] | Potency [4] | Potency [5] | Potency [11] | Potency [6] | Potency [10]

CCN(CC)CCOC(=O)c1cc(Cl)c(N)cc1OC
2.46%: viability change [1]
inactive: Potency [1] | outcome [2] | Potency [3] | Potency [4] | Potency [5] | Potency [6] | Potency [8] | Potency [9]

N[C@@H](CCC(=O)N[C@H](CSN=O)C(=O)NCC(=O)O)C(=O)O
5.63%: viability change [1]
inactive: Potency [1] | outcome [2] | Potency [3] | Potency [4] | Potency [5] | Potency [11] | Potency [6] | Potency [8] | Potency [9]

COc1cc(N)c(Cl)cc1C(=O)OCCN1CCCCC1
inactive: Potency [1] | outcome [2] | Potency [3] | Potency [4] | Potency [5] | Potency [7] | Potency [8] | Potency [9]
-3.02%: viability change [1]

O=C1C2C=CC=CC2=NC(=S)N1CCN1CCC(=C(c2ccc(F)cc2)c2ccc(F)cc2)CC1 (stereo unspecified)
inactive: Potency [1] | outcome [2] | Potency [3] | Potency [4] | Potency [11] | Potency [6] | Potency [7] | Potency [8] | Potency [9]
6.28%: viability change [1]

CC1=C(/C=C/C(C)=C/C=C/C(C)=C\C(=O)O)C(C)(C)CCC1
61.4%: max response [15]
8.59%: viability change [1]
inactive: Potency [1] | outcome [2] | Potency [3] | Potency [4] | Potency [11] | Potency [6] | Potency [7] | Potency [8] | activation [13] -7.34% | outcome [16]

[Li+]
inactive: Potency [1] | outcome [2] | Potency [3] | Potency [4] | Potency [11] | Potency [6] | Potency [7] | Potency [8] | Potency [9]
6.42%: viability change [1]

Fc1ccc(CN(C2=NCCN2)c2c(Cl)cccc2Cl)cc1
-18.2%: viability change [1]
inactive: Potency [1] | outcome [2] | Potency [3] | Potency [4] | Potency [11] | Potency [6] | Potency [7]

Cc1nc(N=Nc2ccc(C(=O)O)cc2)c(COP(=O)(O)O)c(C=O)c1O
-9.24%: viability change [1]
inactive: Potency [1] | outcome [2] | Potency [3] | Potency [4] | Potency [11] | Potency [6] | Potency [9]
active: Potency [7] 22.4 µM
